Compounds with a hit are over-represented: about 18% of the library has one in this group of screens.
TDP1 inh: qHTS Assay for Inhibitors of Tyrosyl-DNA Phosphodiesterase (TDP1); 350,000 tested, 0.28% active; recombinant TDP1, AlphaScreen DNA substrate cleavage; Tyrosyl-DNA phosphodiesterase 1 (Homo sapiens), Q9NUW8; Potency, µM (highest dose often 130 µM), actives largely listed as inhibitors; further: nearly all actives have a fitted effect of over 40% in size
Target sequence (Q9NUW8 whole entry, looked up): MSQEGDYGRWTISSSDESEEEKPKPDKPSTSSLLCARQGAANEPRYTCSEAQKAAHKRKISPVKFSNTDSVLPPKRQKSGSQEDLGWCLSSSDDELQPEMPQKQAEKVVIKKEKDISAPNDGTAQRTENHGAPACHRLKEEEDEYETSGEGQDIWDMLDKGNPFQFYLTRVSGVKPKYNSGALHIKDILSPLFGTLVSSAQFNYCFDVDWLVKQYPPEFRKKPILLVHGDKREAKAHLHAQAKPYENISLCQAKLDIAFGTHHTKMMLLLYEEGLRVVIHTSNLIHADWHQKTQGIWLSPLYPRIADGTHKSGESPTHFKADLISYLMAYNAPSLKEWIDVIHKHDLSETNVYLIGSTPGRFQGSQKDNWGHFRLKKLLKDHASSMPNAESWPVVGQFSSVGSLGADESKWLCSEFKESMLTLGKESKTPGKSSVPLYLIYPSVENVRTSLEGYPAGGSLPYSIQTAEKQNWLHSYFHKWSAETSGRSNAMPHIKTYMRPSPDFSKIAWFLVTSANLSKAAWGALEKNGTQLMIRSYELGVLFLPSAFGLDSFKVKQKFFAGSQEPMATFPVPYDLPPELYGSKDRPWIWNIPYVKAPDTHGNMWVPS
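Enzyme-compound mixtures sat 15 min at room temperature, followed by a 5 min reaction with 15 nM final substrate and 10 min with AlphaScreen beads. Recombinant human Tdp1 was used at 1 nM final.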
IL1B secr inh: qHTS for Inhibitors of Inflammasome Signaling: IL-1-beta AlphaLISA Primary Screen; AID 743279, 2014; THP-1 LPS/ATP IL-1B secretion, AlphaLISA, 16 h; active compounds read low; 360,000 tested, 4.7% active; activity change, % at 57.5 µM; in the data active means activity change below about -50%; inconclusive means mostly about -30% to -49%
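THP-1 cells pretreated 1 hr with compounds (up to 57.5 uM final), then stimulated with LPS (250 ng/mL final) plus ATP (1.25 mM final); secreted IL-1B measured by AlphaLISA after 16 hr, decreased signal indicating inhibition.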
TDP1 cell noCPT: qHTS for Inhibitors of human tyrosyl-DNA phosphodiesterase 1 (TDP1): qHTS in cells in absence of CPT; 420,000 tested, 15% active; Potency, µM (series often up to 46.2 µM), actives largely listed as inhibitors; DT40 Tdp1-/- hTDP1 cells, no CPT, ATP luminescence, 48 h; further: nearly all actives have a fitted effect of over 55% in size
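Camptothecin absent (DMSO only). Human TDP1-complemented DT40 knockout cells, 400 cells/well, 37 °C for minimum 48 hr; ATP measured via CellTiter-Glo, 30 min dark incubation, luminescence.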
CtBP-E1A inh: qHTS Assay for Inhibitors of the CtBP/E1A Interaction | CtBP / adenovirus E1A interaction (AlphaScreen) | AlphaScreen GST-E1A/His-CtBP binding, 1536-well; active compounds read low | activity change, % (concentration not given with the values) | 340,000 tested, 0.49% active; in the data active means activity change below about -65%; inconclusive means mostly about -30% to -63%
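Steps: dispense buffer (Tris pH 8.0, NaCl 300 mM, TCEP 1 mM, BSA, Tween 20); add 5X protein mix (GST-E1A, His-CtBP, 125 nM each); pin 23 nL compound; 2 h at 37 °C, dark; add 5X beads (50 ug/mL); 1 h; read.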
Six1-Eya2 blk: qHTS Assay for Inhibitors of the Six1/Eya2 Interaction | Homeobox protein SIX1 (Homo sapiens) + Protein phosphatase EYA2 (Homo sapiens), … | AlphaScreen GST-Six1/His-Eya2 binding, biochemical; active compounds read low | activity change, % (test concentration not listed) | 360,000 tested, 0.56% active | AID 651725, 2012; in the data active means activity change below about -65%; inconclusive means mostly about -30% to -63%
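AlphaScreen luminescence read after one hour at 37 °C in darkness. Pin-transferred compounds met GST-Six1 and His-Eya2 protein (5X stock 250 nM/500 nM) plus glutathione donor and Ni-chelate acceptor beads (5X, 50 ug/mL).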
TDP1 cell CPT: qHTS for Inhibitors of human tyrosyl-DNA phosphodiesterase 1 (TDP1): qHTS in cells in presence of CPT; 420,000 tested, 12% active; Potency, µM (titrated, usually from 46.2 µM), most hits filed as inhibitors; chicken DT40 Tdp1-/-;hTDP1 cells + 20 nM CPT, ATP luminescence, 48 h; AID 686979, 2013; further: nearly all actives have a fitted effect of over 55% in size
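Chicken DT40 Tdp1-/- cells stably complemented with human TDP1 were seeded at 400 cells/well in medium containing 20 nM camptothecin, exposed to pin-transferred compounds, and grown at 37 °C for at least 48 hr. Viability was read as ATP luminescence.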
Large screens that a line does not name were inactive. Unless noted, the call rests on the fitted dose curve; in most records, active means well fitted curve in the direction sought with a large enough effect; inconclusive means small, poorly fitted or top-dose-only effect, or another doubt; inactive means no such curve, though single readings can be large; an effect the other way counts as inactive or inconclusive.

Cc1cccc(C)c1NC(=O)CSc1nnc(-c2ccncc2)n1Cc1ccco1	none
Cc1ccc(CNS(=O)(=O)c2ccc3c(c2)NC(=O)CS3)cc1	TDP1 cell noCPT 15µM, TDP1 cell CPT inconclusive (no result: CtBP-E1A inh)
COc1cc(-c2nn3c(-c4cc(-c5ccccc5)n[nH]4)nnc3s2)cc(OC)c1OC	TDP1 cell noCPT 8.9µM, TDP1 cell CPT 16µM (no result: IL1B secr inh, CtBP-E1A inh, Six1-Eya2 blk)
COc1cc2ccccc2cc1C(=O)N1CCc2ccccc21	TDP1 cell noCPT 15µM, TDP1 cell CPT 16µM
COC(=O)c1ccc(C(C(=O)NCc2ccccc2)N(Cc2cccs2)C(=O)c2cnccn2)cc1 (configuration not stated)	TDP1 cell noCPT 16.4µM, TDP1 cell CPT inconclusive
COc1cc(OC)c(OC)cc1CNc1sc2c(c1C(=O)Nc1ccccc1OC)CCC2	TDP1 cell noCPT 21µM, TDP1 cell CPT 21µM (no result: IL1B secr inh, CtBP-E1A inh, Six1-Eya2 blk)
COc1ccc(CNCC(=O)Nc2ccccc2-n2cccc2)cc1	TDP1 cell noCPT 6.5µM, TDP1 cell CPT 8.2µM (no result: CtBP-E1A inh)
COc1ccc(C2=Nn3c(nnc3-c3ccc(OC)c(OC)c3)SC2)cc1OC	none (no result: IL1B secr inh, TDP1 cell noCPT, CtBP-E1A inh, Six1-Eya2 blk, TDP1 cell CPT)
C=CCSc1nnc2nc3c(nn12)c1cc(C)ccc1n3CC=C	TDP1 cell noCPT inconclusive, CtBP-E1A inh inconclusive, Six1-Eya2 blk inconclusive, TDP1 cell CPT 16µM
Cc1cc(NC(=O)CC2CCCC2)n(-c2nc3ccccc3[nH]2)n1	TDP1 cell noCPT 21µM, TDP1 cell CPT inconclusive
Brc1ccc(-c2nnc3n2C2(CCCC2)Cc2ccccc2-3)o1	TDP1 cell noCPT inconclusive, TDP1 cell CPT inconclusive
CCOC(=O)C1(CC2CCCCO2)CCN(Cc2ccc(OC)cc2F)CC1 (configuration not stated)	TDP1 cell noCPT 21µM, TDP1 cell CPT inconclusive (no result: TDP1 inh)
CCOC(=O)/C(N=Nc1sc(C(=O)OCC)c(C)c1C(=O)OCC)=C(\C)O	none (no result: IL1B secr inh, TDP1 cell noCPT, CtBP-E1A inh, Six1-Eya2 blk, TDP1 cell CPT)
COCCCNC(=S)N/N=C/c1cccc(OC)c1O	TDP1 cell noCPT 0.65µM, CtBP-E1A inh -92, Six1-Eya2 blk -90, TDP1 cell CPT 0.82µM
Cc1ccc(NC(=O)c2ccccc2OCC(=O)Nc2ccccc2F)cc1S(=O)(=O)N(C)C	TDP1 cell noCPT 21µM, TDP1 cell CPT 16µM (no result: CtBP-E1A inh)
CCOc1ccc(NC(=O)C2CCCN(S(=O)(=O)c3ccc(-n4cnnn4)cc3)C2)cc1 (configuration not stated)	none (no result: TDP1 inh)
CCOC(=O)C1CCN(C(=O)c2ccc(OCC(=O)N3CCOCC3)c(OC)c2)CC1	none
Cc1ccc(S(=O)(=O)NCCC(=O)Nc2ccc(C)cc2C(=O)c2ccccc2)cc1	TDP1 cell noCPT 20.6µM, TDP1 cell CPT inconclusive
CC(=O)c1cccc(S(=O)(=O)N2CCCC(c3nc4c(nnn4Cc4ccc(C)cc4)c(=O)[nH]3)C2)c1 (configuration not stated)	IL1B secr inh -55, TDP1 cell CPT inconclusive
COc1ccc(-c2[nH]ncc2-c2ccc3c(c2)OCCO3)c(O)c1	TDP1 cell noCPT 7.31µM, TDP1 cell CPT 4.61µM
CC(=O)c1cccc(CN2CCC(n3nccc3NC(=O)CCCc3ccccc3)CC2)c1	none
CCOC(=O)C1CCN(c2nc3ccccc3nc2C(C#N)C(=O)OC(C)COC)CC1 (configuration not stated)	TDP1 cell noCPT 18.4µM, TDP1 cell CPT 20.6µM
Cc1cccc(CSCc2ccc(C(=O)NC(C)C)o2)c1	TDP1 cell noCPT inconclusive, TDP1 cell CPT inconclusive (no result: TDP1 inh)
CC(=O)c1ccc(N2CCN(Cc3cc(=O)n4c(-c5ccccc5)csc4n3)CC2)cc1	TDP1 cell noCPT 21µM, TDP1 cell CPT inconclusive (no result: TDP1 inh)
